Experiment [1] addresses Serine/threonine-protein kinase MARK2 (UniProt Q7KZI7). Put plainly: cross-link between two proteins; cross-linking mass spectrometry.
In experiment [2] the target is Putative heat shock protein HSP 90-alpha A4 (UniProt Q58FG1). Described as above.
Experiment [3] deals with Laminin subunit gamma-1 (UniProt P11047). The experiment in a line: cross-linking mass spectrometry.
In experiment [4] the target is Splicing factor 45 (UniProt Q96I25). The experiment in a line: cross-linking mass spectrometry.
In experiment [5] the target is Metastasis-associated protein MTA2 (UniProt O94776). Put plainly: cross-link between two proteins; cross-linking mass spectrometry.
Experiment [6] has as its target RNA-binding protein Raly (UniProt Q9UKM9). The description is as above.
Experiment [7] concerns the target Splicing factor 3B subunit 2 (UniProt Q13435). The experiment in a line: cross-linking mass spectrometry.
Experiment [8] has as its target Probable serine carboxypeptidase CPVL (UniProt Q9H3G5). The experiment in a line: cross-link between two proteins; cross-linking mass spectrometry.
Experiment [9] addresses Proteasome subunit beta type-3 (UniProt P49720). Described as above.
Experiment [10] deals with Vesicle transport through interaction with t-SNAREs homolog 1A (UniProt Q96AJ9). Put plainly: cross-linking mass spectrometry.
Vesicle transport through interaction with t-SNAREs homolog 1A, sequence (Q96AJ9 whole entry): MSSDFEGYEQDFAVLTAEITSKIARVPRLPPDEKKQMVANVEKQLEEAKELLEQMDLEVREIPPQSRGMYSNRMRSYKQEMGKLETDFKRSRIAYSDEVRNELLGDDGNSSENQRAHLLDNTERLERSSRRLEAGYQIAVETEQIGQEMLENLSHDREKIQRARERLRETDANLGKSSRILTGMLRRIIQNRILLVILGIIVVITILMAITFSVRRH
For experiment [11], the target named is Charged multivesicular body protein 1a (UniProt Q9HD42). Put plainly: cross-linking mass spectrometry.
Charged multivesicular body protein 1a, sequence (Q9HD42 whole entry): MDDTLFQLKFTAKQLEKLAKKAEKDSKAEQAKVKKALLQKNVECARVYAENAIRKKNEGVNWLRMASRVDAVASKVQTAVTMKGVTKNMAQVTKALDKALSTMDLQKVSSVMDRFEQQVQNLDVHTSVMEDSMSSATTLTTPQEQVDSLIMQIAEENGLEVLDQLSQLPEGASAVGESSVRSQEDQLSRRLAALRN
Experiment [12] deals with Charged multivesicular body protein 3 (UniProt Q9Y3E7). The experiment in a line: cross-linking mass spectrometry.
Charged multivesicular body protein 3, sequence (Q9Y3E7 whole entry): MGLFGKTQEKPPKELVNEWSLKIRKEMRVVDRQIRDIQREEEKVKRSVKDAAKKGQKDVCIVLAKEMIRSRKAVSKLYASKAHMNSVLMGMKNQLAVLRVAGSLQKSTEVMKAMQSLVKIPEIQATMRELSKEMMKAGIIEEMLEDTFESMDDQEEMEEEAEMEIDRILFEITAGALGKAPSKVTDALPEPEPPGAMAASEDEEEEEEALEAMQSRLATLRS
Experiment [13] deals with Transcriptional repressor p66-beta (UniProt Q8WXI9). Put plainly: cross-link between two proteins; cross-linking mass spectrometry.
Experiment [14] has as its target Charged multivesicular body protein 1b (UniProt Q7LBR1). Put plainly: cross-linking mass spectrometry.
Experiment [15] has as its target Melanoma inhibitory activity protein 2 (UniProt Q96PC5). The experiment in a line: cross-link between two proteins; cross-linking mass spectrometry.
The target of experiment [16] is Plexin-A1 (UniProt Q9UIW2). The description is as above.
Experiment [17] has as its target Serine palmitoyltransferase 2 (UniProt O15270). The description is as above.
The target of experiment [18] is Vacuolar protein sorting-associated protein 45 (UniProt Q9NRW7). Put plainly: cross-linking mass spectrometry.
For experiment [19], the target named is Transforming protein RhoA (UniProt P61586). Put plainly: cross-link between two proteins; cross-linking mass spectrometry.
Transforming protein RhoA, sequence (P61586 whole entry): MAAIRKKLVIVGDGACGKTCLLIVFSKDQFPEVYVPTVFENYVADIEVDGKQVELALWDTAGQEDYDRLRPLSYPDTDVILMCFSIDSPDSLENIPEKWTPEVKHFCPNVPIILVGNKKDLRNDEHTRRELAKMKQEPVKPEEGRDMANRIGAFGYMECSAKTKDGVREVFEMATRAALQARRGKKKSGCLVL
For experiment [20], the target named is Endoplasmic reticulum resident protein 44 (UniProt Q9BS26). Put plainly: cross-linking mass spectrometry.
Experiment [21] has as its target Syntaxin-8 (UniProt Q9UNK0). Put plainly: cross-linking mass spectrometry.
Experiment [22] addresses Splicing factor 3B subunit 5 (UniProt Q9BWJ5). Put plainly: cross-linking mass spectrometry.
Experiment [23] deals with THO complex subunit 2 (UniProt Q8NI27). The experiment in a line: cross-link between two proteins; cross-linking mass spectrometry.
The target of experiment [24] is Splicing factor 3A subunit 1 (UniProt Q15459). Put plainly: cross-linking mass spectrometry.
Splicing factor 3A subunit 1, sequence (Q15459 whole entry): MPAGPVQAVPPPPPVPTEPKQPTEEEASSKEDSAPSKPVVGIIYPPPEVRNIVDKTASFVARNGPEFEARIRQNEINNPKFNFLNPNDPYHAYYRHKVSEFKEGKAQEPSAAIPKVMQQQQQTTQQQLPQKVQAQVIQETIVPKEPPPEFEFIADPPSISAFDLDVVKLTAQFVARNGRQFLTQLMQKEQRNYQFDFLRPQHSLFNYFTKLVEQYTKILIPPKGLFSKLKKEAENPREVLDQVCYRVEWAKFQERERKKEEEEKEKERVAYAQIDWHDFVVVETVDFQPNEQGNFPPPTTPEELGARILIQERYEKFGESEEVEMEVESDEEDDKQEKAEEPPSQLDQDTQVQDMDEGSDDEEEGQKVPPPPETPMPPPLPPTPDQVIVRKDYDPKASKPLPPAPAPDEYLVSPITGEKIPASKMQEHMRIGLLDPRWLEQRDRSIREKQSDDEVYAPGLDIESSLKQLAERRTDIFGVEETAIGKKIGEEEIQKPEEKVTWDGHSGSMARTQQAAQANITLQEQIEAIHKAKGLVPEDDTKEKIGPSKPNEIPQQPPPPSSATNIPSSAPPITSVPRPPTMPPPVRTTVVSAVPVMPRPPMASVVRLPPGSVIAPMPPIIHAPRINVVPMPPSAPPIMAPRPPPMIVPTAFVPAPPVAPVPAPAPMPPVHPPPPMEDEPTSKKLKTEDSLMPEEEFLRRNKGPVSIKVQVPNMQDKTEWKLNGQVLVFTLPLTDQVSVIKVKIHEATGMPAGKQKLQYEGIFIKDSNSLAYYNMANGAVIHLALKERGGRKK
Experiment [25] addresses SIR2 antiphage-like protein 2 (UniProt Q9NWS6). The experiment in a line: cross-link between two proteins; cross-linking mass spectrometry.
For experiment [26], the target named is Calcineurin B homologous protein 1 (UniProt Q99653). Put plainly: cross-linking mass spectrometry.
Calcineurin B homologous protein 1, sequence (Q99653 whole entry): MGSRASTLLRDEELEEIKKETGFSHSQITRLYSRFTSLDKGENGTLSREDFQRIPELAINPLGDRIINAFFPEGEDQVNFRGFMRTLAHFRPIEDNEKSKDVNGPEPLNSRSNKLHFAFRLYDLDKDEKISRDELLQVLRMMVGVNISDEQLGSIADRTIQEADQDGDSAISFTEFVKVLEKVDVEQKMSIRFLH
Experiment [27] has as its target THO complex subunit 3 (UniProt Q96J01). Put plainly: cross-link between two proteins; cross-linking mass spectrometry.
For experiment [28], the target named is Structural maintenance of chromosomes protein 3 (UniProt Q9UQE7). The experiment is described as above.
Experiment [29] concerns the target Integrin beta-5 (UniProt P18084). Put plainly: cross-linking mass spectrometry.
Experiment [30] deals with 14-3-3 protein epsilon (UniProt P62258). The experiment in a line: cross-linking mass spectrometry.

The text below walks through data of paper doi:10.1101/2025.02.07.636106.

Splicing factor 3B subunit 5, sequence (Q9BWJ5 whole entry): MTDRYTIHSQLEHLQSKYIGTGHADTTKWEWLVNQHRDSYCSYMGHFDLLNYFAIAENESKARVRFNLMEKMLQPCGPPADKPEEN
Melanoma inhibitory activity protein 2, sequence (Q96PC5 whole entry): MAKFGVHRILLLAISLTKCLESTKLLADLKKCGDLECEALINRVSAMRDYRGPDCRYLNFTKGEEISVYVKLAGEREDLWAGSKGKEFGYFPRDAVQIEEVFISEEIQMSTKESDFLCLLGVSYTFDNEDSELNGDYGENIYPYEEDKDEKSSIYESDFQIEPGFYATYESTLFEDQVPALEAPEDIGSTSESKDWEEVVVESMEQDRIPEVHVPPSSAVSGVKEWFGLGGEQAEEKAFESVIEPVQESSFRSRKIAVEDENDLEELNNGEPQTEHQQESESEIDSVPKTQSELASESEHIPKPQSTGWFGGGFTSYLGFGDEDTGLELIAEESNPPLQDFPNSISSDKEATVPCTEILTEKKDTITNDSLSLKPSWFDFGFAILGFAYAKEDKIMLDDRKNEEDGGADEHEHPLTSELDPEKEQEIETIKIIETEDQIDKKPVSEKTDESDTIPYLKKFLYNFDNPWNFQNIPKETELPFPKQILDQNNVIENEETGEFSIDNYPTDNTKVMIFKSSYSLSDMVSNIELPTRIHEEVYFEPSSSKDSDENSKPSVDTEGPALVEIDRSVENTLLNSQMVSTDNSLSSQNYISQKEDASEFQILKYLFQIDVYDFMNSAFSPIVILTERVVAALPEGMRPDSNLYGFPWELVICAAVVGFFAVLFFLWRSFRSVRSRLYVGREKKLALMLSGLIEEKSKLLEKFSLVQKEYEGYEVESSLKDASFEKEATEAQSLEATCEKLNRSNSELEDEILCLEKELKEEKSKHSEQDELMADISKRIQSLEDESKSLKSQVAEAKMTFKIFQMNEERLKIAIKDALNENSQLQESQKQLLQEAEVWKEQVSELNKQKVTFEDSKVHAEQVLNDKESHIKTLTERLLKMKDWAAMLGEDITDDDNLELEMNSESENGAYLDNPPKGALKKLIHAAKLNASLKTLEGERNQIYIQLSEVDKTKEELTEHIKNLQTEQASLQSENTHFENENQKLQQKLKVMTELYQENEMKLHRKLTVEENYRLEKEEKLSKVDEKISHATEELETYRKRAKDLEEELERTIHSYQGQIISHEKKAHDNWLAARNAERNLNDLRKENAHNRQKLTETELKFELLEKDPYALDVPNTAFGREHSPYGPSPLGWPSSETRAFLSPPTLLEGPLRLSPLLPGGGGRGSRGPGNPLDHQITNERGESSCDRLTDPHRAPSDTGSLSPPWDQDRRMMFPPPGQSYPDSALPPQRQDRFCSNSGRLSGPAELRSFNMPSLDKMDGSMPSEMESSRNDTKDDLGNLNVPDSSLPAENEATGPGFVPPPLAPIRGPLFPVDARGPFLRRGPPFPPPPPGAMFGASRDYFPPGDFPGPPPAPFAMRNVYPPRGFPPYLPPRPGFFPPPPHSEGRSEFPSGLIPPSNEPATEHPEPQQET
Serine palmitoyltransferase 2, sequence (O15270 whole entry): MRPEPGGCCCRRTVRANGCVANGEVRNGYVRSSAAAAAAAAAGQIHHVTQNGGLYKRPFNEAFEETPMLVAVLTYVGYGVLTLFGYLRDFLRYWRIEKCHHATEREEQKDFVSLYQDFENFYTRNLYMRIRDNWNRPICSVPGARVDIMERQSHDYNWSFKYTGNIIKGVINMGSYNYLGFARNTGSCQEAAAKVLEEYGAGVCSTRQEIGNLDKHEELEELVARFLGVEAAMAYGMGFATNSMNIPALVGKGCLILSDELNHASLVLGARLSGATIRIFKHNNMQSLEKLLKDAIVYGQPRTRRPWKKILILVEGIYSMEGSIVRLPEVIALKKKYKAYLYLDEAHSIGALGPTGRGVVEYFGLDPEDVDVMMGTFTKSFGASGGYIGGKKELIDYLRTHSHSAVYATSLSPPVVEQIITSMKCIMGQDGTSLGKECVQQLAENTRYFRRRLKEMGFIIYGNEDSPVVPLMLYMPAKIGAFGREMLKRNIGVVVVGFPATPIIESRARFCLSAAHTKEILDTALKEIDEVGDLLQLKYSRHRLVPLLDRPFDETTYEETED
Rho-related GTP-binding protein RhoC, P08134, sequence (P08134 whole entry): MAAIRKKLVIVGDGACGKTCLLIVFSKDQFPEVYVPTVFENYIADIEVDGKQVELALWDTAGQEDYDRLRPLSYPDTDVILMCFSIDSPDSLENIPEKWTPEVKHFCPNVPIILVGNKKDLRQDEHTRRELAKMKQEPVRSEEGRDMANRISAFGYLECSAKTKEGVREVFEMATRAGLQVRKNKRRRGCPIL
RNA-binding Raly-like protein, Q86SE5, sequence (Q86SE5 whole entry): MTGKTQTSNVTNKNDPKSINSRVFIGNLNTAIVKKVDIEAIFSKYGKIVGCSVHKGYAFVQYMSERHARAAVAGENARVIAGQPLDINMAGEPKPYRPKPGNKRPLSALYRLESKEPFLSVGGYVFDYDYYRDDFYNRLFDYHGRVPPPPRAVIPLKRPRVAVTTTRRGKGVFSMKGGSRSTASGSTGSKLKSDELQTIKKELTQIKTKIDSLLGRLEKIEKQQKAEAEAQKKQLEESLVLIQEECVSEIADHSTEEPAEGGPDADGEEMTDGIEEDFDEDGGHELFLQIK
THO complex subunit 3, sequence (Q96J01 whole entry, one chain of several): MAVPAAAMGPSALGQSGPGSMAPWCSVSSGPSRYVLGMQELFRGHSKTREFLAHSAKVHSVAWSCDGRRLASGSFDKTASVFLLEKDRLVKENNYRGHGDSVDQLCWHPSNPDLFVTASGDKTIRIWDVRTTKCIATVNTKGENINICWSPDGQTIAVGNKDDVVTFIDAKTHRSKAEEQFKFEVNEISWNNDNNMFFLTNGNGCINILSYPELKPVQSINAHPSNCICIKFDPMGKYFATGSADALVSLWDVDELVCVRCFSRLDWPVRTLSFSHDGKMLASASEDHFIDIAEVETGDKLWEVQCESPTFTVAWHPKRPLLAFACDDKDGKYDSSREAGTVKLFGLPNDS
Proteasome subunit beta type-3, sequence (P49720 whole entry): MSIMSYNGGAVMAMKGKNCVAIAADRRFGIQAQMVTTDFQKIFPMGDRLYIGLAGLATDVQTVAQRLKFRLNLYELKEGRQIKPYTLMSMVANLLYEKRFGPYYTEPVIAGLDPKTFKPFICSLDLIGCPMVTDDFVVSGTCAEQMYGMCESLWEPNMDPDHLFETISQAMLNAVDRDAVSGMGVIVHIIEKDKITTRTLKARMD

With “MAP/microtubule affinity-regulating kinase 3, P27448”, in experiment [1], the “listed as a hit” value is listed as “yes”.

For “Putative heat shock protein HSP 90-beta 2, Q58FF8”, the “listed as a hit” value in experiment [2] is “yes”.

On to Laminin subunit beta-1, P07942, for which the “listed as a hit” value in experiment [3] is listed as “yes”.

For “U2 snRNP-associated SURP motif-containing protein, O15042”, the “listed as a hit” value in [4] was “yes”.

“U3 small nucleolar RNA-interacting protein 2, O43818”: in [5], the “listed as a hit” value was “yes”.

As for RNA-binding Raly-like protein, Q86SE5, in [6], the “listed as a hit” value was “yes”.

On to “U2 small nuclear ribonucleoprotein A', P09661”, for which the “listed as a hit” value in experiment [7] is “yes”.

Protein ZBED11, P0CF97: the “listed as a hit” value in experiment [8] is reported as “yes”.

As to Proteasome subunit beta type-5, P28074, the “listed as a hit” value in experiment [9] is “yes”.

As for “Alpha-soluble NSF attachment protein, P54920”, the “listed as a hit” value in experiment [10] is recorded as “yes”.

As to “Charged multivesicular body protein 1b, Q7LBR1”, the “listed as a hit” value in [11] and in [12] was “yes” in each case.

With “Interferon-inducible double-stranded RNA-dependent protein kinase activator A, O75569”, the “listed as a hit” value in experiment [13] was “yes”.

On to “Charged multivesicular body protein 2a, O43633”, for which the “listed as a hit” value in experiment [11], in experiment [14], in experiment [12] and in experiment [15] was “yes” each time.

Consider “Coiled-coil domain-containing protein 7, Q96M83”, for which the “listed as a hit” value in experiment [16] is on record as “yes”.

As for Serine palmitoyltransferase 1, O15269, the “listed as a hit” value in experiment [17] is “yes”.

Turning to Syntaxin-16, O14662, the “listed as a hit” value in [18] and in experiment [10] was “yes” in each case.

For the substance “Rho-related GTP-binding protein RhoC, P08134”, the “listed as a hit” value in [19] is listed as “yes”.

Take Peroxiredoxin-4, Q13162: the “listed as a hit” value in experiment [20] is given as “yes”.

Regarding “Vesicle transport through interaction with t-SNAREs homolog 1B, Q9UEU0”, the “listed as a hit” value in experiment [21] is “yes”.

For the substance Splicing factor 3B subunit 3, Q15393, the “listed as a hit” value in [22] was “yes”.

Consider Flotillin-2, Q14254, for which the “listed as a hit” value in experiment [23] is “yes”.

Splicing factor 3A subunit 2, Q15428: in experiment [24], the “listed as a hit” value was “yes”.

For Protein disulfide-isomerase, P07237, the “listed as a hit” value in experiment [25] was “yes”.

Take “Glycerol-3-phosphate acyltransferase 4, Q86UL3”: in experiment [26], the “listed as a hit” value is reported as “yes”.

Regarding THO complex subunit 5, Q13769, the “listed as a hit” value in experiment [27] is “yes”.

Take Titin, Q8WZ42: in experiment [28], the “listed as a hit” value is on record as “yes”.

As for Integrin alpha-V, P06756, in [29], the “listed as a hit” value is “yes”.

As to 14-3-3 protein gamma, P61981, the “listed as a hit” value in [30] was “yes”.
